Test results from the supplement of paper PMC8728848.
The full list was thinned out, with the strongest signals kept by preference.

Key:
Assay in all cases: glycan array binding signal (z-score within array); higher = stronger binding
Conditions in all cases: glycan notation: IUPAC condensed, linker removed
[1] = molecular target: Fuc(a1-2)Gal(b1-3)GlcNAc(b1-2)Man(a1-3)[Fuc(a1-2)Gal(b1-3)GlcNAc(b1-2)Man(a1-6)]Man(b1-4)GlcNAc(b1-4)[Fuc(a1-6)]GlcNAc
In short: (§1)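 The Consortium for Functional Glycomics database supplied 3228 glycan arrays, of which those lacking an available protein sequence were dropped. The binding signal, a within-array Z-score, was averaged across arrays of the same protein sequence and across linkers. Negative scores can be read as non-binding.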

[2] = molecular target: Fuc(a1-2)Gal(b1-3)GlcNAc(b1-3)GalNAc
In short: as §1

[3] = molecular target: Fuc(a1-2)Gal(b1-3)[Fuc(a1-4)]GlcNAc(b1-3)[Gal(b1-4)GlcNAc(b1-6)]Gal(b1-4)Glc
In short: as §1

[4] = molecular target: Fuc(a1-2)Gal(b1-4)GlcNAc(b1-3)Gal(b1-4)GlcNAc
In short: as §1

[5] = molecular target: Fuc(a1-2)Gal(b1-4)GlcNAc(b1-3)Gal(b1-4)GlcNAc(b1-3)Gal(b1-4)GlcNAc
In short: as §1

[6] = molecular target: Fuc(a1-2)Gal(b1-4)[Fuc(a1-3)]GlcNAc(b1-3)Gal(b1-4)[Fuc(a1-3)]GlcNAc(b1-3)Gal(b1-4)[Fuc(a1-3)]GlcNAc
In short: as §1

[7] = molecular target: Fuc(a1-2)[Gal(a1-3)]Gal(b1-4)GlcNAc(b1-2)Man(a1-3)[Fuc(a1-2)[Gal(a1-3)]Gal(b1-4)GlcNAc(b1-2)Man(a1-6)]Man(b1-4)GlcNAc(b1-4)[Fuc(a1-6)]GlcNAc
In short: as §1

[8] = molecular target: Fuc(a1-2)[Gal(a1-3)]Gal(b1-4)[Fuc(a1-3)]GlcNAc(b1-3)GalNAc
In short: as §1

[9] = molecular target: Fuc(a1-2)[GalNAc(a1-3)]Gal(b1-4)GlcNAc(b1-3)Gal(b1-4)GlcNAc
In short: as §1

[10] = molecular target: Fuc(a1-2)[GalNAc(a1-3)]Gal(b1-4)GlcNAc(b1-3)Gal(b1-4)GlcNAc(b1-3)Gal(b1-4)GlcNAc
In short: as §1

Fuc(a1-3)GlcNAc = molecular target: Fuc(a1-3)GlcNAc
In short: as §1

Gal(b1-2)Gal = molecular target: Gal(b1-2)Gal
In short: as §1

[11] = molecular target: Gal(b1-3)GalNAc(a1-3)[Fuc(a1-2)]Gal(b1-4)Glc
In short: as §1

[12] = molecular target: Gal(b1-3)GlcNAc(b1-2)Man(a1-3)[Gal(b1-3)GlcNAc(b1-2)Man(a1-6)]Man(b1-4)GlcNAc(b1-4)GlcNAc
In short: as §1

[13] = molecular target: Gal(b1-3)[Fuc(a1-4)]GlcNAc(b1-2)Man(a1-3)[Gal(b1-3)[Fuc(a1-4)]GlcNAc(b1-2)Man(a1-6)]Man(b1-4)GlcNAc(b1-4)GlcNAc
In short: as §1

[14] = molecular target: Gal(b1-3)[Fuc(a1-4)]GlcNAc(b1-2)Man(a1-3)[Gal(b1-3)[Fuc(a1-4)]GlcNAc(b1-2)Man(a1-6)]Man(b1-4)GlcNAc(b1-4)[Fuc(a1-6)]GlcNAc
In short: as §1

[15] = molecular target: Gal(b1-4)GlcNAc(b1-3)Gal(b1-4)GlcNAc(b1-3)Gal(b1-4)GlcNAc
In short: as §1

[16] = molecular target: Gal(b1-4)GlcNAc(b1-6)Gal(b1-4)GlcNAc
In short: as §1

Gal4S(b1-4)GlcNAc = molecular target: Gal4S(b1-4)GlcNAc
In short: as §1

Gal6S(b1-4)Glc = molecular target: Gal6S(b1-4)Glc
In short: as §1

Gal6S(b1-4)GlcNAc = molecular target: Gal6S(b1-4)GlcNAc
In short: as §1

[17] = molecular target: GlcNAc(b1-2)Man(a1-3)[GlcNAc(b1-4)][GlcNAc(b1-2)Man(a1-6)]Man(b1-4)GlcNAc(b1-4)GlcNAc
In short: as §1

[18] = molecular target: Neu5Ac(a2-3)Gal(b1-3)GlcNAc(b1-3)GalNAc
In short: as §1

[19] = molecular target: Neu5Ac(a2-6)Gal(b1-4)GlcNAc(b1-2)Man(a1-3)[Gal(b1-4)GlcNAc(b1-2)Man(a1-6)]Man(b1-4)GlcNAc(b1-4)GlcNAc
In short: as §1

[20] = molecular target: Neu5Ac(a2-6)Gal(b1-4)GlcNAc(b1-2)Man(a1-6)[Man(a1-3)]Man(b1-4)GlcNAc(b1-4)GlcNAc
In short: as §1

[21] = molecular target: Neu5Ac(a2-6)Gal(b1-4)GlcNAc(b1-3)Gal(b1-3)GlcNAc
In short: as §1

[22] = molecular target: Neu5Ac(a2-6)Gal(b1-4)GlcNAc(b1-3)Gal(b1-4)GlcNAc(b1-3)Gal(b1-4)GlcNAc
In short: as §1

[23] = molecular target: Neu5Gc(a2-3)Gal(b1-4)GlcNAc
In short: as §1

B1: Gal 7 (Canis lupus) (protein)
chain: MAGSSNVPHKTSLPEGIRVGTVMRIRGVVPNKAGRFYVNLLCGEAPGSEAALHFNPRLDESTVVFNTLEQGAWGREERGTGIPFQRGQPFDVLLIATDEGFKAVVGDSEYHHFRYRIPPARVRLLEVGGDLQLESVSVF
For B1, the “glycan array binding signal (z-score)” value [1] was -0.169, the “glycan array binding signal (z-score)” value [2] was -0.187 and the “glycan array binding signal (z-score)” value [3] was -0.135. For the same binder, the “glycan array binding signal (z-score)” value [4] was 9.85, the “glycan array binding signal (z-score)” value [5] was 8.28 and the “glycan array binding signal (z-score)” value [6] was 5.78. The “glycan array binding signal (z-score)” value [7] was 1.25, the “glycan array binding signal (z-score)” value [8] was -0.16 and the “glycan array binding signal (z-score)” value [9] was 3.55. For the same binder, the “glycan array binding signal (z-score)” value [10] was 2.59, the “glycan array binding signal (z-score)” value (Fuc(a1-3)GlcNAc) was -0.217 and the “glycan array binding signal (z-score)” value (Gal(b1-2)Gal) was -0.214. For the same binder, the “glycan array binding signal (z-score)” value [11] was 0.252, the “glycan array binding signal (z-score)” value [12] was -0.08 and the “glycan array binding signal (z-score)” value [13] was -0.166. The “glycan array binding signal (z-score)” value [14] was -0.199, the “glycan array binding signal (z-score)” value [15] was 3.2 and the “glycan array binding signal (z-score)” value [16] was -0.206. The “glycan array binding signal (z-score)” value (Gal4S(b1-4)GlcNAc) was -0.2, the “glycan array binding signal (z-score)” value (Gal6S(b1-4)Glc) was -0.204 and the “glycan array binding signal (z-score)” value (Gal6S(b1-4)GlcNAc) was -0.195. The “glycan array binding signal (z-score)” value [17] was -0.186, the “glycan array binding signal (z-score)” value [18] was -0.22 and the “glycan array binding signal (z-score)” value [19] was -0.212. For the same binder, the “glycan array binding signal (z-score)” value [20] was -0.212, the “glycan array binding signal (z-score)” value [21] was 3.85 and the “glycan array binding signal (z-score)” value [22] was 3.5. The “glycan array binding signal (z-score)” value [23] was -0.217.
